# From PubChem BioAssay
# Only some compounds are listed: those with a hit (about 12% of all), similar ones and a draw of the others.
# AMA1-RON2 inh: disrupts binding of P. falciparum AMA1 to RON2. AlphaScreen AMA1-biotinylated RON2 peptide binding. 360,000 tested, 0.2% active. AID 720542. Potency, µM (highest dose often 58.2 µM), inactives show top-dose activity change, negative = inhibition, hits mostly inhibitors;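 also: 0% = vehicle wells and -100% = peptide control; nearly all actives have a fitted effect of over 45% in size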
#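 AMA1 (3D7) with his tag at 25 nM final met compounds first, then biotinylated RON2 peptide at 25 nM; detection used donor plus acceptor beads, 10 µg/mL apiece, read by AlphaScreen after 30 min at room temperature.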
# NS1 function inh: blocks influenza NS1 protein function | 270,000 tested, 0.4% active | Potency, µM (titrated, usually from 46.1 µM), without a hit: top-dose activity, positive = more growth | AID 2326; calls by dose curve; also: actives are rising curves; nearly all actives have a fitted effect of over 50% in size
#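 Growth recovery, yeast-based: influenza A NS1 expressed in S. cerevisiae causes slow growth, and suppressors are detected by OD600. The parent strain without NS1 is used as positive control.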
# HCV inhibitor: blocks hepatitis C virus; Huh7.5.1 HCVcc-Cre infection, luciferase reporter, 44 h; Potency, µM (series often up to 41.8 µM), for the others: at the top dose activity change, negative = inhibition, most hits filed as inhibitors; 340,000 tested, 3.4% active; also: % is scaled to controls: 0 for no effect and ±100 for the full control effect
#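 HCVcc-Cre virus at an moi near 0.5 was added right after compound to cells cultured 4 h from seeding (1,000 cells/well). Luciferase activity was determined 44 h later, 15 min after substrate addition at RT.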
# SARS PLP yeast: inhibitors of SARS-CoV papain-like protease in yeast | S. cerevisiae expressing SARS-CoV PLpro, growth rescue | Potency, µM (series often up to 32.9 µM), for inactives: top-dose activity, positive = growth rescue, actives largely listed as activators | 330,000 tested, 0.19% active | AID 485353; calls by dose curve; also: 0% is about no effect; nearly all actives have a fitted effect of over 55% in size
# Pf growth 48h: inhibits P. falciparum growth in the first generation, 48 h. P. falciparum luciferase growth in erythrocytes, 48 h. Potency, µM (highest dose often 28.7 µM), for inactives: top-dose activity change, negative = inhibition, usual class: inhibitors. 310,000 tested, 5.9% active; also: % is scaled to controls: 0 for no effect and ±100 for the full control effect
#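 First compound was added to culture medium, then infected red cells at 0.1% parasitemia and 2% hematocrit (final). After incubation at 37 C under 5% CO2, luciferase detection reagent was dispensed and light output recorded.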
# Pf growth 96h: P. falciparum growth inhibition at 96 hours. P. falciparum luciferase reporter growth, 96 h. Potency, µM (series often up to 28.7 µM), for inactives: top-dose activity change, negative = inhibition, hits mostly inhibitors. 320,000 tested, 6.9% active. AID 504834; also: % is scaled to controls: 0 for no effect and ±100 for the full control effect
#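 Parasite growth measured via integrated firefly luciferase reporter in P. falciparum. Infected erythrocytes at 2% hematocrit, 0.05% parasitemia final were treated 96 hours at 37 C under 5% CO2, and luminescence was read.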
# Active calls of the source: *; u = inconclusive; x = no result given; [ ] = remark or other dose. Unless noted, calls follow the shape of the dose curve; as a rule, active = well fitted curve in the direction sought with a large enough effect; inconclusive = small, poorly fitted or top-dose-only effect, or another doubt; inactive = no such curve, though single readings can be large; an effect the other way counts as inactive or inconclusive. Potency is read from the fitted curve at half-maximal effect.
SMILES,AMA1-RON2 inh,NS1 function inh,HCV inhibitor,SARS PLP yeast,Pf growth 48h,Pf growth 96h
COc1cc(Nc2nc(-c3ccccc3)c3cc(C)ccc3n2)cc(OC)c1OC,-26%,-9%,10µM*,-4%,u,3%
CC(C)(C)OC(=O)NCCCC[C@@H](C(=O)NCCCCCCCCCCC(=O)N1CCN(C(=O)OC(C)(C)C)CC1)n1cc(CCO)nn1,13%,x,u,6%,1.9µM*,2.6µM*
C[N+](C)(C)C[C@H](O)CC(=O)[O-],-4%,x,9%,-8%,u,5%
CC1=CC(=O)N(c2ccn(C)n2)C1=O,-3%,-2%,13%,-4%,u,u
CC(C)(C)c1ccc(C(=O)N2CCC(=O)N(C(COCc3ccccc3)Cc3ccccc3)CC2)cc1 (stereo not drawn),-4%,10%,u,-20%,9.3µM*,12µM*
O=C(CNC(=S)N(Cc1ccccc1)Cc1ccccc1F)NCCc1ccc(Cl)cc1,-23%,x,-4%,-5%,12µM*,u
Cc1nn(C)c2ncc(C(=O)c3cc(F)ccc3O)cc12,4%,-12%,-16%,-2%,x,10µM*
CC(=O)Nc1ccc(Sc2ncccc2C(=O)Nc2cc(Cl)cc(Cl)c2)cn1,-11%,10%,-9%,u,-7%,5%
c1ccc(C[C@H]2CNCCN2CC2(c3ccccc3)CC2)cc1,3%,x,u,-11%,u,u
C=C[C@]1(C)C[C@@H](OC(=O)CSCCN(CC)CC)[C@]2(C)C(C)CC[C@]3(CCC(=O)[C@H]32)[C@@H](C)[C@@H]1O (stereo partly drawn),-5%,x,u,x,13µM*,2.1µM*
CN1CCN(c2ccc(Nc3ccnc4cc(Cl)ccc34)cc2)CC1,13%,4%,u,4%,0.026µM*,u
Cc1ccc(-c2nnn(CC(=O)N(CCCO)C(C(=O)NC3CCCC3)c3ccc(F)cc3)n2)o1 (stereo not drawn),-18%,4%,-26%,-1%,-2%,-17%
CCn1cc(S(=O)(=O)N2CCN(c3ccc(Cl)cc3)CC2)cn1,14%,0%,-9%,-2%,50%,-14%
CN(C)C1(CNC(=O)C2CCN(S(=O)(=O)c3cccc(C(F)(F)F)c3)CC2)CCCCC1,0%,2%,u,-1%,u,u
COCCNC(=O)Cn1cc(C(=S)N2CCOCC2)c2ccccc21,3%,3%,-9%,-1%,-14%,4%
Cc1ccc(N(CC(=O)NC(C)(C)C)C(=O)CNC(=O)c2cccs2)c(C)c1,4%,2%,-2%,0%,8.3µM*,20%
